NIH3T3 tox: Cytotoxic Profiling in NIH 3T3 Cell Line of Diverse Libraries Using Quantitative High-Throughput Screening. hit rate 4.3% among 94,000. Potency, µM (top dose mostly 96.7 µM), usual class: inhibitors. AID 1345082, 2018. NIH 3T3 viability, CellTiter-Glo ATP luminescence, 48-72 h; further: nearly all actives have a fitted effect of over 55% in size
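Viability of NIH 3T3 cells after 48 or 72 hr compound treatment at 37 °C was assessed by CellTiter-Glo, with luminescence imaged following a 10 min room-temperature step.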
hNpr1 antagonist: Natriuretic polypeptide receptor (hNpr1) antagonism - Primary qHTS; Atrial natriuretic peptide receptor 1 (Homo sapiens), P16066; HEK293 hNpr1 GloSensor cGMP, ANP-stimulated luminescence; Potency, µM (titrated, usually from 46.3 µM), most hits filed as inhibitors; hit rate 1.6% among 76,000; calls by dose curve; further: nearly all actives have a fitted effect of over 60% in size
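HEK293 cells stably expressing human Npr1 and cGMP GloSensor pGS-40F, loaded 2 h with 2% GloSensor reagent, given compound 30 min at room temperature. Luminescence read before and 20 min after 0.1 nM hNppA.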
FLuc inh: Firefly luciferase inhibition profiling of diverse chemical library using quantitative high-throughput screening; Luciferin 4-monooxygenase (Photinus pyralis), P08659; purified P. pyralis luciferase, luminescence, biochemical; Potency, µM (doses to about 115 µM), most hits filed as inhibitors; hit rate 2.5% among 76,000; further: nearly all actives have a fitted effect of over 65% in size
Target sequence (P08659 whole entry, looked up): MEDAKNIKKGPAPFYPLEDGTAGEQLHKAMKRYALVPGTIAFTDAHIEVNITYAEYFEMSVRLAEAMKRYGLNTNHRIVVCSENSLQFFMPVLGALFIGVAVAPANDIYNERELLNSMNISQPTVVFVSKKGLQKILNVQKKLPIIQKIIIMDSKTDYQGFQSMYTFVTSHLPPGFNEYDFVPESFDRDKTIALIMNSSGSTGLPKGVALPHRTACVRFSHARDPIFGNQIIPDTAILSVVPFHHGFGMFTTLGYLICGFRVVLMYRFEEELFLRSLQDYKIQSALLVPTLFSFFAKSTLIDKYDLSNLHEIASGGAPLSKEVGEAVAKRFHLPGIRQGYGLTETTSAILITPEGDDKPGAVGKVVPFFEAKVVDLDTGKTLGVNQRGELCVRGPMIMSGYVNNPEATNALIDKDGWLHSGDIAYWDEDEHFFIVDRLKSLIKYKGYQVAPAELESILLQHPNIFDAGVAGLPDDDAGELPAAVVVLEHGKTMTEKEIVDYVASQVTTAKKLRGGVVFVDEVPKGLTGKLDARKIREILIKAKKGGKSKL
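Cell-free enzyme assay, 10nM P. pyralis luciferase, luciferin and ATP each at 10uM. Inhibition profiled over a 6-point titration, read as luminescence.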
HEK293 tox: Cytotoxic Profiling in HEK 293 Cell Line of Diverse Libraries Using Quantitative High-Throughput Screening; HEK 293 viability, ATP luminescence (CellTiter-Glo), 48-72 h; Potency, µM (doses to about 115 µM), actives largely listed as inhibitors; hit rate 6.6% among 94,000; AID 1345083, 2018; further: nearly all actives have a fitted effect of over 60% in size
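Read-out: CellTiter-Glo ATP luminescence. Cells: HEK 293, 250 cells/well. Exposure: 48 or 72 hr, 37 degree Celsius.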
Npr1 antag conf: Natriuretic polypeptide receptor (hNpr1) antagonism - Confirmation; shares compounds with hNpr1 antagonist; HEK293 hNpr1 cGMP GloSensor luminescence, ANP-stimulated; Potency, µM (doses to about 57.6 µM), usual class: inhibitors; hit rate 76% among 1,400; AID 1347044, 2019; calls by dose curve; further: nearly all actives have a fitted effect of over 70% in size
NPR2 antag: Natriuretic polypeptide receptor (hNpr2) antagonism - Subtype selectivity assay. shares compounds with hNpr1 antagonist. HEK293 hNpr2 GloSensor cGMP luminescence, CNP-stimulated. Potency, µM (titrated, usually from 57.6 µM), usual class: inhibitors. hit rate 67% among 1,400; calls by dose curve; further: nearly all actives have a fitted effect of over 70% in size
FLuc counter: Natriuretic polypeptide receptor (hNpr1) antagonism - Confirmation firefly luciferase (FLuc) inhibition counterscreen | shares compounds with hNpr1 antagonist | hit rate 0.7% among 1,400 | Potency, µM (top dose mostly 57.6 µM), most hits filed as inhibitors | purified FLuc enzyme, luminescence, Km substrate
GloSensor ctrl: Natriuretic polypeptide receptor (hNpr1) antagonism - Counterscreen GloSensor control cell line; shares compounds with hNpr1 antagonist; HEK293 GloSensor cGMP, SNP-stimulated, luminescence; Potency, µM (series often up to 57.6 µM), hits mostly inhibitors; hit rate 69% among 1,400; calls by dose curve; further: nearly all actives have a fitted effect of over 70% in size
Large screens that a line does not name were inactive (follow-up assays come after a bar, where shown). The list is not random: actives were taken first. Their share in the collection is about 11%. Unless noted, the call rests on the fitted dose curve; in most records, active means well fitted curve in the direction sought with a large enough effect; inconclusive means small, poorly fitted or top-dose-only effect, or another doubt; inactive means no such curve, though single readings can be large; an effect the other way counts as inactive or inconclusive.

COc1ccc(-c2nc3cc(C(=O)N4CCCCC4)ccc3o2)cn1	none (no result: hNpr1 antagonist, FLuc inh)
CC(C)CN1C(=O)COC[C@@H]1[C@H](O)c1ccc(NC(=O)c2ccc(F)cc2)cc1	FLuc inh inconclusive
Cc1cccc(C(=O)NCC(=O)N2CCCCCCNC(=O)CC2c2ccccc2)c1 (centres undefined)	none
CC(=O)NCCCC(=O)N1C2CCC1CN(c1ccc(C(F)(F)F)cc1)C2	NIH3T3 tox inconclusive (no result: hNpr1 antagonist, FLuc inh)
NC(=O)Cc1c[nH]c2ncc(-c3ccccc3C(F)(F)F)cc12	hNpr1 antagonist inconclusive, HEK293 tox inconclusive | Npr1 antag conf 31µM | NPR2 antag inconclusive | FLuc counter inactive | GloSensor ctrl 35µM
CCc1ccc(NC(=O)N2CCC(OC3CCN(S(C)(=O)=O)CC3)CC2)cc1	none
CCC1Oc2ccc(NC(=O)c3ccccc3OC(C)=O)cc2CN(Cc2ccccc2F)C1=O (centres undefined)	NIH3T3 tox 14µM, hNpr1 antagonist 0.71µM, HEK293 tox 25µM | Npr1 antag conf 24µM | NPR2 antag 24µM | FLuc counter inactive | GloSensor ctrl 22µM
COc1ccc(NC(=O)Cn2c(N(C)Cc3ccccc3)nc(C)cc2=O)cc1Cl	NIH3T3 tox inconclusive, hNpr1 antagonist 11µM, HEK293 tox inconclusive | Npr1 antag conf 11µM | NPR2 antag 11µM | FLuc counter inactive | GloSensor ctrl 9.7µM
CC(=O)N1CCc2cc(S(=O)(=O)NCCCC(=O)N3CCC(CCOc4ccccc4)C3)ccc21 (centres undefined)	NIH3T3 tox inconclusive, hNpr1 antagonist 5.6µM, HEK293 tox inconclusive | Npr1 antag conf 5.4µM | NPR2 antag 6.1µM | FLuc counter inactive | GloSensor ctrl 4.8µM
COCCN1C(=O)CC[C@]2(C(=O)NCc3ccccc3Cl)CCCC[C@@H]12	none
COc1ccc(C2Cn3nnc(C(=O)N4CCN(C(=O)c5cccc(F)c5)CC4)c3CO2)cc1 (centres undefined)	NIH3T3 tox inconclusive, hNpr1 antagonist inconclusive, HEK293 tox inconclusive | Npr1 antag conf 22µM | NPR2 antag 22µM | FLuc counter inactive | GloSensor ctrl 22µM
Fc1ccc(CN2CCOC[C@H]2c2ncc(-c3ccc(F)cc3F)[nH]2)cc1	NIH3T3 tox inconclusive, hNpr1 antagonist inconclusive, HEK293 tox 79.4µM | Npr1 antag conf inconclusive | NPR2 antag inconclusive | FLuc counter inactive | GloSensor ctrl inconclusive
O=[S+]([O-])(NC1CCCN(Cc2ccc(-c3cncnc3)cc2)C1)c1ccccc1 (centres undefined)	HEK293 tox inconclusive (no result: hNpr1 antagonist, FLuc inh)
COc1ccc(C(C)NC(=O)c2noc(-c3ccc(C)cc3)n2)cc1OC (centres undefined)	hNpr1 antagonist inconclusive, HEK293 tox inconclusive
O=Cc1ccccc1-c1cccc(O)c1	NIH3T3 tox inconclusive, HEK293 tox inconclusive (no result: hNpr1 antagonist, FLuc inh) | Npr1 antag conf inconclusive | NPR2 antag 49.9µM | FLuc counter inconclusive | GloSensor ctrl inconclusive
COc1ccc(CN2CC3(COCC2=O)CN(c2ccccc2)C3)cc1F	NIH3T3 tox inconclusive, HEK293 tox inconclusive
COc1ccc(CNC(=O)c2cc3n(n2)CC(c2ccc(Cl)cc2)OC3)cc1 (centres undefined)	NIH3T3 tox inconclusive, hNpr1 antagonist 22µM, HEK293 tox 32µM | Npr1 antag conf 27µM | NPR2 antag 22µM | FLuc counter inactive | GloSensor ctrl 22µM
Cn1c(CN2CCOC[C@H]2c2ncc(-c3ccc(Cl)cc3)[nH]2)nc2ccccc21	NIH3T3 tox inconclusive, hNpr1 antagonist 20µM, HEK293 tox 79.4µM | Npr1 antag conf 31.4µM | NPR2 antag 28µM | FLuc counter inactive | GloSensor ctrl inconclusive
CC(=O)N1CCN([C@H]2[C@@H]3OC[C@@H](O3)[C@@H](NC(=O)Nc3ccc(F)cc3)[C@@H]2O)CC1	none
O=C(Nc1ccccc1Cl)c1ccc2nnc(C3CCOCC3)n2c1	none (no result: hNpr1 antagonist, FLuc inh)
COc1ccccc1-n1c(=O)c(C(=O)N2CCN(C(=O)c3ccccc3C)CC2)nc2cccnc21	none (no result: hNpr1 antagonist, FLuc inh)
O=C(c1cc(F)ccc1F)N1CCN(c2cc(-c3ccc(Cl)cc3)[nH]n2)CC1	NIH3T3 tox 28µM, hNpr1 antagonist inconclusive, HEK293 tox 35µM | Npr1 antag conf 27µM | NPR2 antag 24µM | FLuc counter inactive | GloSensor ctrl 31µM
Cc1cc(C(F)(F)F)nn1CC(=O)N1CCC(Cn2c(C)cnc2-c2ccccc2)CC1	none (no result: hNpr1 antagonist, FLuc inh)
CC(C)c1nc(C2Cc3ccccc3N2C(=O)C2CC2)no1 (centres undefined)	FLuc inh inconclusive
Cc1c(CC(=O)NC2CC2)c2c(n1Cc1ccc(F)cc1)CCCC2=O	HEK293 tox inconclusive
COc1ccc(CCNC(=O)CC(c2cccc(F)c2)c2cn(C)c3ccccc23)cc1OC (centres undefined)	NIH3T3 tox 22.4µM, hNpr1 antagonist 17.8µM, HEK293 tox 20µM | Npr1 antag conf 24.3µM | NPR2 antag 27.3µM | FLuc counter inactive | GloSensor ctrl 27.3µM

Bioassay records from PubChem.
